In PubChem BioAssay AID1578 (Sanford-Burnham Center for Chemical Genomics, 2009):
Screen size: about 290,000 compounds; about 3,000 (1%) were called active. Cut-off read from the data, not from the text of the source: active = inhibition mostly above about 36% (no sharp cut-off); inactive = mostly below about 34%. The sample as a whole holds a higher share of actives than the screen did.

Experiment: NOD1 signaling inhibitors, primary screen, cell-based, luminescence, uHTS (AID 1578);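 note: HEK-293T reporter cells stimulated with the NOD1 agonist gamma-tri-DAP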
Conditions: NOD1-driven NF-kB luciferase reporter cells, at 4 µM, active compounds read high

inhibition, active:
COc1ccc(C(=O)O/N=C(\N)c2ccccn2)cc1 84.1%
Cc1ccc(S(=O)(=O)NC2CC2)s1 45.4%
CC1=CC(C)(C)N(C(=O)CN2C(=O)c3ccccc3C2=O)c2ccc(C)cc21 33.2%
Cc1ccc(OCCCCNC2CCCCC2)c(C)c1 30.3%
CC1(C)C(C=C(Cl)Cl)C1C(=O)N/N=C/c1ccccc1F (stereo not given) 80.1%
O=[N+]([O-])c1ccc2ncnc(Nc3ccc4c(c3)OCCO4)c2c1 65.2%
CC(C)N(c1ccccc1)c1ccc(NC(=O)CCl)cc1 95.4%
O=C(Nc1cccc(Cl)c1)C1C2CCC3C(CCC21)C3(Cl)Cl (stereo not given) 73%
N=C1C(c2nc3ccccc3s2)=C(O)CN1NC(=O)c1ccc([N+](=O)[O-])cc1 102%
CC(C(=O)Nc1c2c(cc3c1CCC3)CCC2)N1CCCC1 (stereo not given) 63.4%
CC(C)C(Sc1nc(-c2ccccc2)cc(-c2ccccc2)c1C#N)C(=O)O (stereo not given) 52.9%
Cc1cccc(C(=O)N2CCN=C2SCc2ccc([N+](=O)[O-])cc2)c1 41.9%
CC(=O)c1ccc(NC(=O)c2cnn3ccccc23)cc1 63.1%

inhibition, inactive:
Cc1nc(-c2ccc(C(=O)Nc3cccc(F)c3)cc2)cs1 26.3%
CN(C)c1nc(/C=C(\C#N)C(N)=O)c(Cl)n1-c1ccc(F)cc1 -6.6%
Cc1ccc(CNC(=O)Cn2cncn2)cc1 8.6%
CC(C)C(C)NC(=O)COC(=O)c1cc(S(=O)(=O)N(C)C)ccc1N1CCCC1 (stereo not given) -50.6%
N#Cc1sc(NCc2ccccc2)nc1Cl -19.1%
COc1ccc(C(=O)O)cc1NC(=S)NC(=O)Cc1ccc(Cl)cc1 -11.2%
Cc1cc(Br)c(NC(=O)CCl)c(Br)c1 42.9%
NC(=O)NC(=O)CSc1ccccc1 -37.5%
CCCc1nnc(NC(=O)Cn2c(=O)oc3cc(Br)ccc32)s1 -17.9%
CCn1c(-c2ccccc2)c(C(=O)CC#N)c2ccccc21 -39.5%
COc1ccc([N+](=O)[O-])cc1Nc1ncnc2ccccc12 -1.9%
O=C(CSc1nc2ccccc2s1)c1ccc(O)cc1O 0.6%
Cc1ccc(S(=O)(=O)N(CC(=O)N/N=C/c2cccc(C)c2)c2cccc3cccnc23)cc1 -9%
COc1ccc(CNS(=O)(=O)c2ccc(OC)cc2)cc1 -1.2%
COc1ccc(NC(=O)c2cc(-c3ccc(OC)c(OC)c3)on2)cc1OC -8.9%
COc1ccc(-c2cn[nH]c2-c2ccc(OCc3ccc([N+](=O)[O-])cc3)cc2O)cc1OC 34.4%
COc1c(C(=O)NC(=S)Nc2nnn(C)n2)cc2ccccc2c1Br 29.6%
CC(=O)c1ccc(NC(=O)CCc2nnc3ccc(N4CCC5(CC4)OCCO5)nn23)cc1 -15.6%
Cc1cc(/C=N/N2CCN(C)CC2)c(C)n1-c1ccc(Cl)cc1 -8.4%
Cc1cc(S(=O)(=O)Nc2ccc(C(=O)NCC(C)(C)N3CCOCC3)cc2)ccc1F -4.6%
Cc1ccc2nc(NC(=O)c3ccccc3F)sc2c1 -69.7%
O=C(Nc1nccs1)c1cn2ccccc2n1 22.8%
Cc1ccc(NC(=O)Cn2ncc3c([nH]c4ccccc43)c2=O)cc1Cl 1.5%
CC(=O)c1c2c3c(c(Br)ccc3n(C)c1=O)C(=O)c1ccccc1-2 -3.8%
CCOC(=O)c1cc(C(=O)c2cc(Br)ccc2O)coc1=N -15.1%
CCN1CCN(Cc2ccc(NC(=O)c3ccc(C)c(NC(=O)c4nccn4C)c3)cc2C(F)(F)F)CC1 7.7%
COc1cc(C(=O)Nc2sc3c(c2C(=O)O)CCC3)cc(OC)c1OC 7.5%
CCOC(=O)C1=C(C)N(C)C(=S)NC1c1ccc(Cl)cc1Cl (stereo not given) -11.6%
Cc1c(OCC(=O)NCCCn2ccnc2)ccc2c3c(c(=O)oc12)CCC3 -17.1%
Cc1ccc2[nH]c3c(N4CCN(Cc5ccc6c(c5)OCO6)CC4)ncnc3c2c1 73.7%
O=[N+]([O-])c1cccc(-c2nnc(C34CC5CC(CC(C5)C3)C4)o2)c1 3.3%
CCOC(=O)N1CCN(C(=O)CSc2ccc3nnc(-c4cccnc4)n3n2)CC1 -22.3%
CC(C)CC(=O)c1c[nH]c(C(=O)O)c1 -16.9%
CCCOC(=O)c1cc(=O)[nH]c2ccccc12 -5.2%
CCC(=O)Nc1c2c(nn1-c1ccc(OC)cc1)CSC2 -5.8%
Cc1ccc(CC2S/C(=N/c3ccccn3)NC2=O)cc1 (stereo not given) 17%
Cc1cccc(NC(=S)/N=C(\N)Nc2nc(C)c3cc(C)ccc3n2)c1 23.1%
O=[N+]([O-])c1cc(Cl)cc(/C=N/Nc2nc3ccccc3s2)c1O 1.6%
O=C(O)c1ccc(N=Nc2c(-c3ccccc3)[nH]oc2=O)cc1 -2.7%
Cc1cccc(N2CCCn3c2nc2c3c(=O)n(CCN3CCOCC3)c(=O)n2C)c1 17.7%
CCOC(=O)Cc1csc(SC(C)C(=O)NCC(=O)Nc2ccc(F)c(F)c2F)n1 (stereo not given) -36.3%
Cc1ccc(C2=Nn3c(COc4ccc(Cl)cc4)nnc3SC2CC(=O)O)cc1 (stereo not given) 3.6%
CCCCCN(C(=O)NC(=O)NC(C)CC)S(C)(=O)=O (stereo not given) -3.8%
Oc1ccc2ccccc2c1/C=N/Nc1ccccc1 -38.9%
Fc1ccc(-c2cnn3c(-c4cccs4)ccnc23)cc1 -29%
CC(C)(C)OC(=O)CN1c2cccc3cccc(c23)S1(=O)=O -5.8%
O=C(N/N=C/c1ccc([N+](=O)[O-])o1)c1ccc(O)cc1 6.8%
O=C(COC(=O)CNC(=O)c1ccc(Cl)cc1)Nc1cccc(S(=O)(=O)N2CCCC2)c1 6.6%
Cc1[nH]n(C(N)=S)c(=O)c1N=Nc1ccc(Br)cc1 -21.9%
CSC1=NSC2=NC(=O)/C(=C\c3cccs3)C(=N)N12 -30%
NC1=NC(=O)C(CC(=O)Nc2ccc3c(c2)OCO3)S1 (stereo not given) -24.1%
CCN(CC)C(=S)SCC(=O)c1ccccc1 -25.7%
